Screening data: PubChem BioAssay, The Scripps Research Institute Molecular Screening Center
LYPLA1 inh = LYPLA1 inhibitors, primary screen, counter-screen for PME1 inhibitor project, biochemical, fluorescence polarization, FP-Rh probe ABPP; recombinant LYPLA1; hit rate 0.16% among 320,000; inhibition, % at 5.9 µM;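 active = inhibition above the mean of all tested compounds plus 3 SD, set per campaign, cut at about 14% in these data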;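 also: inhibitors block serine hydrolase probe labeling of LYPLA1 so polarization falls; 0% = enzyme with DMSO and 100% = wells lacking LYPLA1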
Target sequence (O75608 whole entry, looked up): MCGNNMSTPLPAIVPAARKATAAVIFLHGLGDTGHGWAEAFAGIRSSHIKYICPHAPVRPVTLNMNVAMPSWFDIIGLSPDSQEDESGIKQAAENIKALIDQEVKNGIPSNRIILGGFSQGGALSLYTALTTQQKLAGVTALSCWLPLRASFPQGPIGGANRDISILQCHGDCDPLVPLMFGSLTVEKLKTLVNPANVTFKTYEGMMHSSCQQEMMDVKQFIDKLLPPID
PAD4 FP inh = human PAD4 inhibitors, primary screen, biochemical, fluorescence polarization, 1536-well format; recombinant PAD4, RCA probe fluorescence polarization; Protein-arginine deiminase type-4 (Homo sapiens), Q9UM07; inhibition, % at 6.36 µM; AID 485272, 2010; hit rate 0.41% among 330,000;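 active = percent inhibition above a cutoff equal to the mean of all tested compounds plus 3 SD, cut at about 15% in these data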;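 also: 0% = PAD4 with RCA probe and DMSO and 100% = probe without PAD4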
Fam108B inh = mouse Fam108B serine hydrolase inhibitors, primary screen, counter-screen for RBBP9 inhibitor project, biochemical, fluorescence polarization | recombinant Fam108B, FP-Rh probe fluorescence polarization | inhibition, % at 9.51 µM | hit rate 0.33% among 300,000;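 active = inhibition above the screen mean inhibition plus 3 SD, computed separately per campaign, cut at about 18% in these data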;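 also: inhibitors lower polarization as less probe binds the enzyme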
PME-1 inh = PME-1 inhibitors via competitive probe labeling, primary screen, biochemical, fluorescence polarization, FP-Rh probe, HTS | Protein phosphatase methylesterase 1 (Homo sapiens), Q9Y570 | recombinant PME-1 | inhibition, % at 5.9 µM | hit rate 0.53% among 320,000 | AID 2130, 2009;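 active = inhibition above the campaign mean of all compounds plus 3 SD, cut at about 26% in these data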;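 also: competitive labeling of PME-1 active site by serine hydrolase directed probe; 0% = PME-1 with DMSO and 100% = wells lacking PME-1 enzyme; inhibitors block probe labeling so polarization falls and inhibition rises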
GSTO1 inh = inhibitors of recombinant GSTO1, primary screen, counter-screen for RBBP9 inhibitor project, biochemical, fluorescence polarization; Glutathione S-transferase omega-1 (Homo sapiens), P78417; activity-based probe fluorescence polarization; inhibition, % at 5.96 µM; hit rate 1.1% among 300,000;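 active = inhibition above the campaign mean inhibition plus 3 SD, cut at about 35% in these data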;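 also: 0% = GSTO1-1 with DMSO and 100% = wells lacking GSTO1-1 enzyme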
Target sequence (P78417 whole entry, looked up): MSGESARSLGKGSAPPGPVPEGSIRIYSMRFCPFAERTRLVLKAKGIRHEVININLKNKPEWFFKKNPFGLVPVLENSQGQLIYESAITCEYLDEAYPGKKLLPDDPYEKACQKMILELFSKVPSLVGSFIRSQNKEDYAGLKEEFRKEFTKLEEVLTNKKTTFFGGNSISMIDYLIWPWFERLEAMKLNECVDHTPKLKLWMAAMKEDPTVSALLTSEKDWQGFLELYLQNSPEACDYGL
LYPLA2 counter = LYPLA2 inhibitors, primary screen, counter-screen for PME1 inhibitor project, biochemical, fluorescence polarization, FP-Rh probe ABPP. recombinant LYPLA2. Acyl-protein thioesterase 2 (Homo sapiens), O95372. inhibition, % at 5.9 µM. hit rate 0.38% among 320,000;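 active = inhibition above the screen-wide mean plus 3 SD, limit set per campaign, cut at about 26% in these data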;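 also: 0% = LYPLA2 with DMSO and 100% = wells lacking LYPLA2 enzyme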
Target sequence (O95372 whole entry, looked up): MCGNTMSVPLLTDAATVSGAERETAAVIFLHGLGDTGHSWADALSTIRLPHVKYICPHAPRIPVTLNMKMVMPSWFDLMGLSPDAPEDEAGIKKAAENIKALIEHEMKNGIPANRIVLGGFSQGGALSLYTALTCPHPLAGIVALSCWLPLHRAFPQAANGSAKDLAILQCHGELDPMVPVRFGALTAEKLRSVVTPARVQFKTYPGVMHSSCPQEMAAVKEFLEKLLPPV
Fam108b inh conf = mouse Fam108b serine hydrolase inhibitors, confirmation, counter-screen for RBBP9 inhibitor project, biochemical, fluorescence polarization, triplicate; shares compounds with Fam108B inh; recombinant Fam108b, FP-Rh probe fluorescence polarization; inhibition, % at 9.51 µM; hit rate 44% among 930; AID 1978, 2009;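 active = inhibition above a limit from the primary screen, the mean over all compounds plus 3 SD, cut at about 19% in these data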;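 also: 0% = median of active Fam108b wells and 100% = catalytically dead S170A mutant; inhibitors free the probe so polarization falls as inhibition rises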
Fam108b inh = inhibition of mouse Fam108b by HTS hits, late-stage follow-up, biochemical, gel-based ABPP, soluble recombinant form | shares compounds with Fam108B inh | fluorophosphonate probe | inhibition, % at 20 µM | hit rate 44% among 260; in the data active = inhibition above about 40%
GSTO1 inh conf = GSTO1 inhibitor hit confirmation, counter-screen for RBBP9 inhibitor project, biochemical, fluorescence polarization, triplicate | recombinant GSTO1, probe fluorescence polarization | inhibition, % at 5.96 µM | shares compounds with GSTO1 inh | hit rate 54% among 2,400;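 active = inhibition above the primary screen's cutoff, its mean inhibition plus 3 SD, cut at about 35% in these data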;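 also: loss of polarization as inhibitors block binding of rhodamine sulfonate ester activity probe; 0% = GSTO1 with DMSO and 100% = wells lacking GSTO1 enzyme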
* hit, by the source's call; . = no result given; + = active, no number. Hits are enriched below; roughly 1.8% of the tested compounds scored in any of these assays.

SMILES	LYPLA1 inh	PAD4 FP inh	Fam108B inh	PME-1 inh	GSTO1 inh	LYPLA2 counter	Fam108b inh conf	GSTO1 inh conf	others
Cc1nn(C)c(C)c1NC(=O)c1ccccc1NC(=O)Nc1ccccc1	-0.6	4.3	-2.3	2.2	6.3	0.7	.	.
c1coc(-c2nnc(-c3ccco3)nn2)c1	-5.5	-6.8	21.9*	-2.3	67.8*	10.9	15.8	37.8*
COC(=O)NC(C)N1C(=O)C2C3C=CC(C3)C2C1=O (centres undefined)	2.7	3.2	-1.9	0.4	0.0	2.6	.	.
O=C(O)C1Nc2c(O)cccc2C2C=CCC12 (centres undefined)	-17.1	-3.0	65.7*	14.4	60.6*	-5.7	56.6*	51.9*
Cc1ccc([N+](=O)[O-])cc1NC(=O)CSc1nncc2ccccc12	-4.7	-1.1	-0.5	4.8	13.7	-3.4	.	.
Cc1cccc(N2CCN(C(=O)c3ccc(NC(=O)CC4SC(N5CCCC5)=NC4=O)cc3)CC2)c1C (centres undefined)	.	0.7	.	.	.	.	.	.
Cc1oc2c(c1C(=O)c1ccccc1)C(=O)C(=O)c1ccccc1-2	9.6	74.0*	55.0*	28.6*	85.0*	14.0	35.2*	91.1*	Fam108b inh=25.0
CC1=NN(c2cccc(C(=O)O)c2)C(=O)/C1=C\C=C\c1ccco1	1.2	6.2	24.4*	-6.8	55.0*	-4.2	29.4*	28.3
CCOc1ccc(NC(=O)CN2C(=O)COc3ccc(Cl)cc32)cc1	-0.2	-1.0	-1.0	2.0	4.8	-1.6	.	.
CCc1nc(NCCO)c(C#N)c2c1CSC(C)(C)C2	-2.2	-4.2	0.4	-0.9	-4.7	1.6	.	.
Cc1nn(C)c(C)c1S(=O)(=O)N(CC(=O)NCCCN1CCC(C)CC1)c1ccc(C(C)C)cc1	-3.8	3.4	0.1	-4.4	-2.8	-7.1	.	.
Cc1c2ccccc2nc2c(F)c(NCCO)c(F)c(F)c12	3.0	10.6	18.8*	4.1	62.3*	7.6	4.4	13.0
CC(=O)c1ccc(-c2ccc(C(=O)NC3CC(C)(C)NC(C)(C)C3)o2)cc1	-1.6	-1.9	0.8	2.2	2.1	3.0	.	.
Oc1[nH]c2ccc(Br)cc2c1N=NC(=S)Nc1ccc(F)cc1	-8.6	1.1	5.4	13.0	-51.7	-9.1	.	.
COc1cccc(CNC(=O)CN2C(=O)COc3ccc(S(=O)(=O)N4CCCCC4)cc32)c1	-2.6	1.1	-4.7	4.0	-1.2	4.4	.	.
CN(C)c1ncc(C2=C(Cl)C(=O)C(N3CCCC3)=C(Cl)C2=O)s1	-2.9	7.4	25.7*	4.3	87.7*	0.1	-4.1	81.1*
CCOC(=O)c1ccc(NC2=CC(=O)C(=O)c3ccccc32)cc1	-1.1	-10.8	19.0*	9.9	77.0*	9.8	30.4*	86.7*	Fam108b inh=25.0
O=S(=O)(c1ccc2nc(-c3ccco3)c(-c3ccco3)nc2c1)N1CCOCC1	-3.0	-5.4	19.5*	11.9	48.3*	2.2	11.5	20.7
Cc1ccc(NC(=O)/C(C#N)=C(\N)C(Cl)(Cl)Cl)nc1	3.3	9.7	20.6*	-0.3	47.3*	4.5	23.0*	76.4*
O=C(O)C1Nc2ccc(Br)cc2C2C=CCC12 (centres undefined)	-1.1	8.1	54.6*	-13.5	50.9*	21.6	34.6*	48.7*	Fam108b inh=40.0*
O=C1NC(=S)N/C1=C/c1cc2c(cc1[N+](=O)[O-])OCO2	-2.8	-6.7	46.6*	14.7	82.6*	-8.6	11.7	34.4
CN1c2ccccc2C(C)(C)C12C=Nc1c(ccc3ccccc13)O2 (centres undefined)	-5.0	-1.0	30.9*	5.0	90.3*	-2.6	0.0	5.5
COc1ccccc1Oc1c(C)oc2c(CN3CCN(CCO)CC3)c(O)ccc2c1=O	54.9*	90.3*	46.9*	40.9*	67.4*	45.6*	-7.2	8.3
CCOC(=O)C1CCN(C2=NC(=O)/C(=C/c3ccc(OC)c(OC)c3)S2)CC1	-1.7	1.6	-2.8	3.0	-4.1	-2.1	.	.
C=CCN1C=C2C(=O)C(C)(OC(=O)c3cccs3)C(=O)C=C2C=C1CCCC(=O)OC (centres undefined)	3.8	13.1	-0.7	8.0	30.8	2.3	.	.
SMILES	LYPLA1 inh	PAD4 FP inh	Fam108B inh	PME-1 inh	GSTO1 inh	LYPLA2 counter	Fam108b inh conf	GSTO1 inh conf	others
COc1cccc(OCC(O)CNC(=O)c2oc3ccc(C)cc3c2C)c1 (centres undefined)	1.4	-1.6	-1.3	6.6	-3.4	7.9	.	.
COc1ccc(NC(=S)NNc2ccc(S(=O)(=O)Nc3ccccc3C(=O)O)cc2[N+](=O)[O-])cc1	3.8	8.6	51.8*	49.8*	67.0*	8.8	15.4	80.3*
CCc1noc(C)c1C(=O)OCC(=O)c1ccc(NC(C)=O)cc1F	.	-6.5	.	.	.	.	.	.
O=C(CCNC(=O)c1ccco1)Nc1nc(-c2ccccc2)cs1	.	-7.5	.	.	.	.	.	.
NC(=O)C1Cc2ccccc2CN1C(=O)c1cc(C2CC2)nn1-c1ccccc1 (centres undefined)	.	4.3	.	.	.	.	.	.
O=C(O)c1ccc2c(c1)[C@@H]1C=CC[C@@H]1[C@H](c1ccccn1)N2	-7.3	0.0	38.7*	-34.5	50.5*	10.3	+	9.4	Fam108b inh=0.0
COCCn1c(N)c(C(=O)OCc2ccccc2)c2nc3ccccc3nc21	-7.3	5.3	42.2*	-4.4	70.0*	-8.0	-2.1	57.6*
Clc1cccc(CN2CCN(c3nc4nonc4nc3NC3CC3)CC2)c1	-3.4	-2.5	3.2	4.8	5.4	5.2	.	.
COC(=O)[C@]1(C)N[C@H](CN(C)S(=O)(=O)c2ccc(F)cc2)[C@@H]2C(=O)N(C)C(=O)[C@@H]21	.	-12.3	.	.	.	.	.	.
O=S(=O)(O)c1cccc2c(N=Nc3ccc(O)c4ncccc34)cccc12	7.5	6.2	50.1*	24.2	65.4*	1.7	44.6*	63.3*	Fam108b inh=0.0
CCN(c1ccccc1)S(=O)(=O)c1ccc(Cl)c(NC(=O)COC(=O)c2cc(O)c3ccccc3c2O)c1	0.1	25.9*	19.6*	39.8*	51.2*	7.5	47.8*	27.5
N#CCC(=O)N/N=C\c1ccccc1OC/C=C/c1ccccc1	-9.4	-7.8	-10.1	-4.7	4.0	18.9	.	.
